# Data from the supplement of paper PMC7156485.
# Test system: HCC1569
# Experiment: cell number relative to DMSO (% of DMSO); higher = more cells (less growth inhibition / toxicity)
# Settings: concentration: 10 µM; 24 h
# Procedure, shortened: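 H1.0 nuclear intensity or cell number is expressed as percent of the plate control, with the median of replicates taken. HCC1569 and TDF cells were treated with compounds at 10 µM for 24 h at 37 °C, in triplicate, then fixed and immunostained for H1.0 with DAPI as a nuclear stain. HCC1569 values were smoothed to correct for positional effects.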
# 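Also: TDF denotes transformed human dermal fibroblasts of mesenchymal origin.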
row,SMILES,cell number
1,CCCCCCCCCCCCCCCC(=O)NCCO [Palmitylethanolamide],99.8
2,O=C(O)C=Cc1cnc[nH]1 [4-Imidazoleacrylic acid],101
3,C[n+]1cccc(C(=O)O)c1.[Cl-],99.8
4,COC1(C2=NCCN2)COc2ccccc2O1.Cl (stereo not given),104
5,"O=Nc1ccc2oc(=O)ccc2c1 [6-Nitroso-1,2-benzopyrone]",100
6,Cn1ccnc1 [1-Methylimidazole],103
7,OCCN1CCN(CCCN2c3ccccc3Sc3ccc(Cl)cc32)CC1 [Perphenazine],88
8,CC(C)NCC(O)COc1ccc(CC(N)=O)cc1 (stereo not drawn) [S(-)-Atenolol],101
9,O=C(Nc1cccc(C(=O)Nc2ccc(S(=O)(=O)[O-])c3cc(S(=O)(=O)[O-])cc(S(=O)(=O)[O-])c23)c1)Nc1cccc(C(=O)Nc2ccc(S(=O)(=O)[O-])c3cc(S(=O)(=O)[O-])cc(S(=O)(=O)[O-])c23)c1.[Na+].[Na+].[Na+].[Na+].[Na+].[Na+],102
10,COc1ncnc(NS(=O)(=O)c2ccc(N)cc2)c1OC [Sulfadoxine],104
11,"COC(=O)[C@@H](N)Cc1ccc(O)c(O)c1.Cl [L-3,4-Dihydroxyphenylalanine methyl ester hydrochloride]",102
12,CN(CC=CC#CC(C)(C)C)Cc1cccc2ccccc12 [Terbinafine],104
13,O=c1cc(N2CCOCC2)oc2c(-c3ccccc3)cccc12,83.3
14,CCCCCCCCCCCCCCCCCCOCC(COP(=O)([O-])OCC[N+](C)(C)C)OC (stereo not given) [1-Octadecyl-2-methylglycero-3 PC],105
15,CCCCCCCC/C=C\CCCCCCCC(N)=O [(9Z)-9-octadecenamide],102
16,CCC12CCCN3CCc4c(n(c5ccccc45)C(O)(C(=O)OC)C1)C32 (stereo not given) [Vincamine],101
17,Nc1nc(=O)c2ncn(COCCO)c2[nH]1 [Acyclovir],98.8
18,COc1cc(NC(C)CCCN)c2ncccc2c1 (stereo not given) [Primaquine],102
19,"O=C1CC(=O)c2c(Cl)c(Cl)c(Cl)c(Cl)c21 [4,5,6,7-tetrachloro-1H-indene-1,3(2H)-dione]",101
20,"O=c1cc(N2CCOCC2)oc2c1ccc1ccccc12 [NU 7026 - 2-(4-Morpholinyl)-4H-naphthol[1,2-b]pyran-4-one]",96

row,SMILES,cell number
1,NNC(=O)c1ccncc1 [Isoniazid],105
2,COc1cc2ncn(-c3cc(OCc4ccc(S(C)(=O)=O)cc4)c(C(N)=O)s3)c2cc1OC [Polo-like Kinase Inhibitor I],104
3,O=c1cc(-c2ccc(O)cc2)oc2cc(OC3OC(CO)C(O)C(O)C3O)cc(O)c12 (stereo not given) [Apigenin-7-glucoside],98.2
4,"CCN(CC)C(=O)c1ccc(Nc2nc(OCC3CCCCC3)c3[nH]cnc3n2)cc1 [Cdk2 Inhibitor IV,                 NU6140]",73.4
5,COC(=O)C1=C(C)NC(C)=C([N+](=O)[O-])C1c1ccccc1C(F)(F)F (racemic),99
6,CC1=C(C)C(=O)C(CCCCC#CCCCC#CCO)=C(C)C1=O [Docebenone],93.3
7,"CN(C)c1nc(N)c(C(=O)N=C(N)N)nc1Cl.Cl [5-(N,N-Dimethyl)amiloride hydrochloride]",99.9
8,Cc1cnc(-c2cnc(NCCNc3ccc(C#N)cn3)nc2-c2ccc(Cl)cc2Cl)[nH]1,70.4
9,"CC(C)(CCCCCCCCCCC(C)(C)CC(=O)O)CC(=O)O [3,3,14,14-tetramethylhexadecanedioic acid]",102
10,CC(=O)NCCc1ccc(O)c(O)c1 [N-Acetyldopamine monohydrate],101
11,N#CC(=Cc1ccc(O)cc1)C(N)=C(C#N)C#N,99
12,Cl.Oc1ccc(C2CNCCc3c2cc(O)c(O)c3Cl)cc1 (stereo not given) [Fenoldopam.HCl],97.6
13,"CCCCCCCCC=CCCCCCCCC(N)=O [9,10-Octadecenoamide]",98.5
14,COc1c2ccoc2cc2oc(C)cc(=O)c12 [Visnagin],103
15,"O=c1ccc2ccc(O)c(O)c2o1 [7,8-dihydroxy-2H-chromen-2-one]",99.2
16,"COc1ccc(/C=C\c2cc(OC)c(OC)c(OC)c2)cc1O [2-methoxy-5-[(Z)-2-(3,4,5-trimethoxyphenyl)ethenyl]phenol]",61.6
17,CCN(CC)CCOC(=O)C1(C2CCCCC2)CCCCC1.Cl [Dicyclomine hydrochloride],100
18,CCn1cc(C(=O)O)c(=O)c2ccc(C)nc21 [Nalidixic acid],102
19,Cc1scc2c1N(C(=O)CN1CCN(C)CC1)c1ccccc1NC2=O.Cl.Cl [Telenzepine.2HCl],101
20,OCC1OC(n2cnc3c(Nc4ccccc4)ncnc32)C(O)C1O (stereo not given) [N6-Phenyladenosine],101
